The values below come from PubChem BioAssay (Tox21).

Calls of active or inactive are those of the source. Unless noted, calls follow the shape of the dose curve; as a rule, active = well fitted curve in the direction sought with a large enough effect in the repeat runs; inconclusive = weak or mixed curves; inactive = no such curve, though single readings can be large; an effect the other way counts as inactive or inconclusive.

The nature of experiment [1]: qHTS assay to identify small molecule antagonists of the glucocorticoid receptor (GR) signaling pathway - cell viability counter screen (AID 720693). Also: nearly all actives have a fitted effect of over 55% in size.
Experiment [2] in a line: qHTS assay for identifying genotoxic compounds that show differential cytotoxicity against isogenic chicken DT40 cell lines with known DNA damage response pathways - wild type cell line (AID 743012). Also: nearly all actives have a fitted effect of over 60% in size. Also: potency is read from the fitted curve at half-maximal effect. An outline of the steps: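 Cells (DT40 wild type, 300/well) are treated with DMSO-dissolved compounds after a ~0.5 h pre-incubation and kept 40 h at 37 C/5% CO2. Viability is then measured by CellTiter-Glo luminescence following 30 min at room temperature.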
For orientation: Quantitative high-throughput screening tests each substance at several concentrations.

Experiment [3] in a line: qHTS assay for identifying genotoxic compounds that show differential cytotoxicity against isogenic chicken DT40 cell lines with known DNA damage response pathways - Rev3 mutant cell line (AID 743014). Also: nearly all actives have a fitted effect of over 55% in size. Also: potency is read from the fitted curve at half-maximal effect.
Experiment [4] is described as follows: qHTS assay to identify small molecule antagonists of the androgen receptor (AR) signaling pathway - cell viability counter screen (AID 743033; also: nearly all actives have a fitted effect of over 45% in size).
The nature of experiment [5]: qHTS assay to identify small molecule antagonists of the androgen receptor (AR) signaling pathway using the MDA cell line - cell viability counter screen (AID 743041; also: nearly all actives have a fitted effect of over 45% in size). An outline of the steps:
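Same-well cytotoxicity was assessed by CellTiter-Fluor in MDA-kb2 AR-luc cells after 16 h of compound treatment under R1881 agonism.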

In experiment [6] the test system is thyroid hormone receptor (rat, GH3 cells). The experiment can be described thus: qHTS assay to identify small molecule agonists of the thyroid receptor (TR) signaling pathway (AID 743066; calls by dose curve; also: potency is read from the fitted curve at half-maximal effect).
Experiment [7] can be described thus: qHTS assay to identify small molecule antagonists of the estrogen receptor alpha (ER-alpha) signaling pathway - cell viability counter screen (AID 743074; calls by dose curve;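 also: HEK293 cells carrying ER-alpha-UAS-bla reporter stimulated with 17beta-estradiol; nearly all actives have a fitted effect of over 45% in size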).
Experiment [8] can be described thus: qHTS assay to identify small molecule antagonists of the estrogen receptor alpha (ER-alpha) signaling pathway using the BG1 cell line - cell viability counter screen (AID 743081).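 Also: compound given together with 17beta-estradiol as the ER stimulus; series mostly up to about 70 µM; nearly all actives have a fitted effect of over 45% in size.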
A further experiment deals with Aromatase (Homo sapiens) (UniProt P11511). The experiment in a line: qHTS assay to identify aromatase inhibitors (AID 743083). Also: series mostly up to about 70 µM; nearly all actives have a fitted effect of over 55% in size.
Experiment [9] is described as follows: qHTS assay for identifying genotoxic compounds that show differential cytotoxicity against isogenic chicken DT40 cell lines with known DNA damage response pathways - Rad54/Ku70 mutant cell line (AID 743015). Also: nearly all actives have a fitted effect of over 60% in size. Also: potency is read from the fitted curve at half-maximal effect.
The target of experiment [10] is Androgen receptor (Homo sapiens) (UniProt P10275). The experiment in a line: qHTS assay to identify small molecule antagonists of the androgen receptor (AR) signaling pathway (AID 743035; active = well fitted inhibition curve with a large enough effect in the signal ratio in the repeat runs, not every such curve was filed as active; inconclusive = weak or mixed curves, or effect the other way; inactive = no such curve, though single readings can be large or run the other way; the % refers to the signal ratio). An outline of the steps:
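Antagonism is scored as loss of R1881-driven beta-lactamase reporter expression in HEK293 cells carrying the reporter under a UAS element, after 16 h co-treatment at 37C and a 2 h room-temperature FRET substrate read.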

For experiment [11] the target is unchanged. The experiment can be described thus: qHTS assay to identify small molecule agonists of the androgen receptor (AR) signaling pathway (AID 743036; active = well fitted activation curve with a large enough effect in the signal ratio in the repeat runs, with a control signal flat, not every such curve was filed as active; inconclusive = weak or mixed curves, or effect the other way; inactive = no such curve, though single readings can be large or run the other way; the % refers to the signal ratio). In short, it runs like this: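 Reporter line: GeneBLAzer AR-UAS-bla-GripTite (HEK293). Steps: plate cells, 4 h rest, add compounds, 16 h at 37C, add LiveBLAzer B/G substrate, 2 h at RT, read fluorescence.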

For experiment [12] the target is unchanged. The experiment in a line: qHTS assay to identify small molecule agonists of the androgen receptor (AR) signaling pathway using the MDA cell line (AID 743040; also: nearly all actives have a fitted effect of over 20% in size). In short, it runs like this:
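Human breast carcinoma MDA-kb2 reporter cells (MMTV-luc, AR/GR elements) were treated for 16 h at 37C in 0% CO2 following a 5 h settling period. Signal was quantified by ONE-Glo luminescence.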

Experiment [13] shares this target. The experiment can be described thus: qHTS assay to identify small molecule antagonists of the androgen receptor (AR) signaling pathway using the MDA cell line (AID 743042; also: nearly all actives have a fitted effect of over 55% in size). In short, it runs like this: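 MDA-kb2 breast carcinoma cells carrying MMTV-luciferase (AR/GR responsive) were co-treated with compounds and the agonist R1881 for 16 h at 37C. Inhibition read as ONE-Glo luminescence; CellTiter-Fluor fluorescence measured in parallel for cytotoxicity.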

The nature of experiment [14]: qHTS assay to identify small molecule antagonists of the thyroid receptor (TR) signaling pathway - cell viability counter screen (AID 743064). Also: nearly all actives have a fitted effect of over 50% in size. Also: potency is read from the fitted curve at half-maximal effect. An outline of the steps:
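Plate GH3.TRE-Luc cells; incubate 4 h at 37 °C; add compound, then T3 to 1 nM final; incubate 23.5 h; add CellTiter-Fluor; incubate 30 min at 37 °C, 5% CO2; read fluorescence.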

Experiment [15] in a line: qHTS assay to identify small molecule antagonists of the thyroid receptor (TR) signaling pathway (AID 743065). In short, it runs like this:
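GH3.TRE-Luc rat pituitary cells (two TREs driving luciferase) were dosed with compound, then stimulated with 1 nM T3 (final) for 23.5 h at 37 C. ONE-Glo luminescence was the read-out, with CellTiter-Fluor fluorescence as the cytotoxicity counter-screen.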

In experiment [16] the target is Estrogen receptor (Homo sapiens) (UniProt P03372). The experiment can be described thus: qHTS assay to identify small molecule antagonists of the estrogen receptor alpha (ER-alpha) signaling pathway (AID 743069; active = well fitted curve in the direction sought with a large enough effect in the signal ratio in the repeat runs, not every such curve was filed as active; inconclusive = weak or mixed curves, or effect the other way; inactive = no such curve, though single readings can be large or run the other way; the % refers to the signal ratio). An outline of the steps:
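Reporter cells (ER-alpha-bla, HEK293 background) are conditioned overnight in stripped-serum medium (2% charcoal-stripped FBS). Compound and 17beta-estradiol exposure runs 18 hr at 37C, 5% CO2.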

For experiment [17] the target is unchanged. The experiment in a line: qHTS assay to identify small molecule agonists of the estrogen receptor alpha (ER-alpha) signaling pathway (AID 743075; calls by dose curve;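 also: HEK293 GripTite cells with ER-alpha and UAS-driven beta-lactamase reporter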; also: potency is read from the fitted curve at half-maximal effect).
Experiment [18] shares this target. The experiment in a line: qHTS assay to identify small molecule agonists of the estrogen receptor alpha (ER-alpha) signaling pathway using the BG1 cell line (AID 743079). Also: nearly all actives have a fitted effect of over 20% in size. Also: potency is read from the fitted curve at half-maximal effect.
Experiment [19] is described as follows: qHTS assay to identify small molecule antagonists of the estrogen receptor alpha (ER-alpha) signaling pathway using the BG1 cell line (AID 743080; calls by dose curve;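 also: BG1 cells stimulated with 17beta-estradiol alongside compound; series mostly up to about 70 µM; nearly all actives have a fitted effect of over 25% in size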). An outline of the steps: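 BG1-Luc-4E2 cells (endogenous full-length ER-alpha, stable 4×ERE-luciferase) were starved 5 days in phenol-red-free medium with 10% charcoal-stripped FBS, plated 24 h, then given compound plus 17beta-estradiol for 21.5 h at 37 C; ONE-Glo luminescence read after 30 min.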

Androgen receptor (Homo sapiens), sequence (P10275 whole entry, looked up): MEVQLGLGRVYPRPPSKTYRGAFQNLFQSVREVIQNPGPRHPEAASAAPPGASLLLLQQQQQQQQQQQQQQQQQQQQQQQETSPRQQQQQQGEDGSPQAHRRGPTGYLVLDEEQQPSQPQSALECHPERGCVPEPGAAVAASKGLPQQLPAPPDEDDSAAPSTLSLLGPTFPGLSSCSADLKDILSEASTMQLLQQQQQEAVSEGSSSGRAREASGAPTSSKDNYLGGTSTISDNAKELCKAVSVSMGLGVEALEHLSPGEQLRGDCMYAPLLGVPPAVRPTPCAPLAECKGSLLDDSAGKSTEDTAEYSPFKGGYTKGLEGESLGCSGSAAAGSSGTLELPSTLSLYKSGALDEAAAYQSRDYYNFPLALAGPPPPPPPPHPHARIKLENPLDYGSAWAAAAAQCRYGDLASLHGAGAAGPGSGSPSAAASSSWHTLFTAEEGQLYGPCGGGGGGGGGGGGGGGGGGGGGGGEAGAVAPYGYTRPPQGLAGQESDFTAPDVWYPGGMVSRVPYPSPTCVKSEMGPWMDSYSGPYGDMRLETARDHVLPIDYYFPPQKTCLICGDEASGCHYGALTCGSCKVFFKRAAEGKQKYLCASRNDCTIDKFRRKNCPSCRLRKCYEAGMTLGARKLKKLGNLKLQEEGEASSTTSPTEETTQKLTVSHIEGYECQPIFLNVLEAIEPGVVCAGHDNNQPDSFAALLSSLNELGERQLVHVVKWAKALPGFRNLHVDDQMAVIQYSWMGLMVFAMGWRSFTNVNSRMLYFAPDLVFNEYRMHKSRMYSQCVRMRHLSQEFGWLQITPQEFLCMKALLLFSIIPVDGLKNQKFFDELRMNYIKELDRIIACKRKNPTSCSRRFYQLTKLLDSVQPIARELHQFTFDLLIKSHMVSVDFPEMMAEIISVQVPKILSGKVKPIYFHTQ
Estrogen receptor (Homo sapiens), sequence (P03372 whole entry, looked up): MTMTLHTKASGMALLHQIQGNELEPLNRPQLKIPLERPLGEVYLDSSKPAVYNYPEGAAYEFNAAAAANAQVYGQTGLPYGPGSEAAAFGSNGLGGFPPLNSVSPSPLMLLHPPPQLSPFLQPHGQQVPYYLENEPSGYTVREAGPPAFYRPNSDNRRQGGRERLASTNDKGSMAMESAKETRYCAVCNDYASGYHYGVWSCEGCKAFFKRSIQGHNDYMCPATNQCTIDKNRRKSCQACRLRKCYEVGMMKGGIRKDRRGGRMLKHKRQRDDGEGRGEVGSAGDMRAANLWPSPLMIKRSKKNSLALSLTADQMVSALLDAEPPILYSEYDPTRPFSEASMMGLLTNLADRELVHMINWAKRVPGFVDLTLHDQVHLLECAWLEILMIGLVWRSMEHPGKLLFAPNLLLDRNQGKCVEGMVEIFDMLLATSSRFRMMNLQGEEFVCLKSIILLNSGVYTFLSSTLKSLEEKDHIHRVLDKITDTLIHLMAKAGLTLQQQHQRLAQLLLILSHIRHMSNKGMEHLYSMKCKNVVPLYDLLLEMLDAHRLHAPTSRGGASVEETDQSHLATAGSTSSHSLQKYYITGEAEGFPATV
Aromatase (Homo sapiens), sequence (P11511 whole entry, looked up): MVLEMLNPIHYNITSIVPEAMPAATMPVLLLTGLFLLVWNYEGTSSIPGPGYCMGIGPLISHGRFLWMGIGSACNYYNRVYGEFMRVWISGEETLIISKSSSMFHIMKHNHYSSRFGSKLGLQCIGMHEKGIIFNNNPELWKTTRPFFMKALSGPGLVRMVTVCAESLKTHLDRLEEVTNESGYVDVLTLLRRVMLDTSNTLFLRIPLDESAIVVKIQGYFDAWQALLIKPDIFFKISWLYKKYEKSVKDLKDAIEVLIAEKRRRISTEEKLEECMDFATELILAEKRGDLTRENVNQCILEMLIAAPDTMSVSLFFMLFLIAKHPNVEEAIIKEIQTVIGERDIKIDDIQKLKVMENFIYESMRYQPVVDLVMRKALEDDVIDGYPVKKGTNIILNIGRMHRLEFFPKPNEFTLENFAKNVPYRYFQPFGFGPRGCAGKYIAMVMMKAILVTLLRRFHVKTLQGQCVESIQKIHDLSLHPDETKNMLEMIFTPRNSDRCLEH

As to `Cc1cc(CC(=O)O)c(C)n1-c1ccc(Cl)cc1`, the Potency result (in [1]; in experiment [4]; in experiment [5]; in experiment [6]; in experiment [8]; in the experiment with Aromatase (Homo sapiens)) was “inactive” throughout. In addition, the Potency in experiment [2] was 26.6 µM (active); in experiment [3], 33.5 µM (active). Further, the compound was called inactive in experiment [7].
In the case of `Cc1cc(NC(=O)C(=O)O)cc(C)c1Oc1ccc(O)c2c1CCC2`, the Potency entry in experiment [1], in experiment [2], in experiment [9], in [4], in [10] and in experiment [12] was “inactive” throughout. For the same compound, the Potency result in [5], in [13], in experiment [14], in [15], in [16] and in [17] was “inactive” throughout. The Potency entry (in experiment [19]; in experiment [8]; in the experiment with Aromatase (Homo sapiens)) was “inactive” throughout. In [11], the outcome was inactive. Also, the Potency in experiment [6] is 0.0017 µM (active); in [18], 38.6 µM (active).
In the case of `CC(=O)c1c(C)c([N+](=O)[O-])c(C(C)(C)C)c([N+](=O)[O-])c1C`, the Potency entry in experiment [1], in experiment [2], in experiment [3], in experiment [4], in [5] and in [6] was “inactive” each time. Moreover, the Potency result (in experiment [8]; with Aromatase (Homo sapiens)) was “inactive” in each case. In [7], the compound was called inactive.
For `COC(=O)C(C)=O`, the Potency result in [1], in experiment [2], in experiment [3], in [4], in experiment [5] and in experiment [14] was “inactive” throughout. Moreover, the Potency result in experiment [15], in experiment [6], in [16], in [17], in experiment [18] and in experiment [19] was “inactive” each time. Moreover, the Potency result (in [8]; with Aromatase (Homo sapiens)) was “inactive” each time. The result in experiment [7] was inactive.
`Cc1ccc(C(N)=O)cc1N`: the Potency result in [1], in experiment [2], in experiment [3], in [4], in [5] and in [14] was “inactive” in each case. Besides, the Potency entry (in experiment [6]; in experiment [16]; in experiment [17]; in experiment [18]; in [8]; with Aromatase (Homo sapiens)) was “inactive” throughout. The compound was called inactive in experiment [7].
With `Cl/C(=C\n1cncn1)c1ccc(Cl)cc1Cl`, the Potency entry in experiment [1], in experiment [2], in experiment [3], in experiment [4], in experiment [14] and in experiment [6] was “inactive” each time. In addition, the Potency entry in [8] is “inactive”. The result in experiment [7] was inactive.
On to `CC(C)(C)c1cc(CCC(=O)OCC(COC(=O)CCc2cc(C(C)(C)C)c(O)c(C(C)(C)C)c2)(COC(=O)CCc2cc(C(C)(C)C)c(O)c(C(C)(C)C)c2)COC(=O)CCc2cc(C(C)(C)C)c(O)c(C(C)(C)C)c2)cc(C(C)(C)C)c1O`, for which the Potency entry in experiment [1], in experiment [2], in experiment [3], in experiment [4], in experiment [5] and in experiment [15] was “inactive” in each case. The Potency entry (in experiment [6]; in experiment [16]; in experiment [19]; in [8]; in the experiment with Aromatase (Homo sapiens)) was “inactive” each time. Further, the compound was classed as inactive in [7]. Further, the Potency was 0.0074 µM [inconclusive] (active) in experiment [17] and 4.11 µM (active) in [18].
As for `CCCCc1cc2ccccc2c(OCCN(C)C)n1`, the Potency entry (in [1]; in experiment [4]; in experiment [5]; in experiment [6]; with Aromatase (Homo sapiens)) was “inactive” throughout. The Potency is 6.39 µM (active) in experiment [2], 9.02 µM (active) in [3] and 8.04 µM (active) in experiment [14]. Besides, in [7], the result was inactive.
As to `CCN(CC)CCOC(=O)C1(c2ccccc2)CCCC1`, the Potency result in experiment [1], in experiment [4], in experiment [10], in experiment [12], in experiment [5] and in experiment [13] was “inactive” each time. The Potency entry in experiment [6], in experiment [16], in experiment [17], in experiment [18], in experiment [19] and in experiment [8] was “inactive” in each case. Besides, the Potency result with Aromatase (Homo sapiens) was “inactive”. Besides, the Potency is 26.6 µM (active) in experiment [2] and 23.7 µM (active) in experiment [9]. Further, the result in experiment [11] and in experiment [7] was inactive.
As for `CN1CCC[C@@H]1c1cccnc1`, the Potency entry in experiment [1], in experiment [2], in experiment [3], in experiment [4], in experiment [5] and in experiment [14] was “inactive” each time. For the same compound, the Potency entry (in [15]; in [6]; in experiment [19]; in experiment [8]; in the experiment with Aromatase (Homo sapiens)) was “inactive” each time. Further, the call in experiment [7] was inactive.
